Results with a measured potency or affinity are listed apart. Calls of active or inactive are those of the source.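 How the source made its calls: active means signal drop whose fitted half-maximal concentration is at most twice the top valid dose, in every test run; inconclusive means mixed calls across runs, poor fit, or flat 30 to 70% inhibition; inactive means wrong direction, flat within 30%, or potency beyond limit.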
Assay: RMG-1 ovarian cancer cell viability loss – cherry-pick, dose response (AID 687029);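 further: cells exposed to compound for 96 hours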
Conditions: RMG-1 viability, CellTiterGlo ATP luminescence, 96 h; series mostly up to 35 µM; activity change, negative = inhibition: at the top concentration

Row | SMILES | activity change, negative = inhibition
1 | COc1ccc(-c2cc(CNc3nc(NC(C)C)nc4cc(-c5ccccc5)sc34)on2)cc1 | 28.7% (inactive)
2 | CN(C)CCNC(=O)c1cc2c(s1)-c1ccc(Cl)cc1SC2 | 27% (inactive)
3 | Brc1ccc2nc(-c3ccc(CN4CCC(c5nc6ccccc6[nH]5)CC4)cc3)c(-c3ccccc3)nc2c1 | -5.81% (inactive)
4 | C=C1C(=O)C23C(O)C1CCC2C12CCCC(C)(COC(C)=O)C1C(O)C3(O)OC2 (centres undefined) | 30.8% (inactive)
5 | COC1=CC(=O)c2c(ccc3ncnc(N)c23)C1=O | 18.3% (inactive)
6 | O=C1C(=O)c2cccnc2-c2ncccc21 | 25.8% (inactive)
7 | O=C(NC1=C(NC2CCS(=O)(=O)C2)C(=O)c2ccccc2C1=O)c1ccccc1 (centres undefined) | 14.2% (inactive)
8 | NC(N)=NN=C(c1ccc(F)cc1)c1ccc(C(F)(F)F)cc1 | 43.2% (inactive)
9 | Cc1nc(-c2ccc(NC(=O)c3ccco3)cc2)cs1 | -156% (inactive)
10 | Clc1ccc(Cn2ncc3c(N4CCN(c5ccccc5)CC4)ncnc32)cc1 | 10.6% (inactive)
11 | Nc1ncnc2c(C3OC(CO)C(O)C3O)c[nH]c12 (centres undefined) | 17.2% (inactive)
12 | CN(C[C@H]1N[C@@H](CO)[C@@H]1c1ccc(C2=CCCC2)cc1)C(=O)c1cccc(F)c1 | 16.8% (inactive)
13 | CCC1CCCCN1S(=O)(=O)c1ccc(NC(=O)c2nc(S(C)(=O)=O)ncc2Cl)cc1 (centres undefined) | 40.6% (inactive)
14 | O=C(CCCCCCC(=O)Nc1ccccc1)NO | 36.2% (inactive)
15 | CCCCCCN(C(=O)CCl)c1ccccc1 | 23.2% (inactive)
16 | O=C(C#Cc1ccccc1)c1ccco1 | 11.3% (inactive)
17 | COC(=O)C1=C(C)N(Cc2cccc(C(F)(F)F)c2)C(=NCc2ccc(OC)cc2)NC1c1cccc(F)c1 (centres undefined) | 11.9% (inactive)
18 | COc1ccc(N(C(=O)CCl)C(C(=O)NCCc2ccccc2)c2cccs2)cc1 (centres undefined) | -6.15% (inactive)
19 | Cc1ccc(Cn2ccsc2=NC(=O)CCl)cc1 | 28.6% (inactive)
20 | O=C(Nc1ccc([N+](=O)[O-])cc1)C(=O)Nc1cccc(C(=O)O)c1 | 28.5% (inactive)

Row | SMILES | activity change, negative = inhibition
21 | COc1ccccc1NC(=O)c1nc(S(=O)(=O)Cc2ccccc2)ncc1Cl | 35.2% (inactive)
22 | CCS(=O)(=O)c1ccc(N=Nc2ccc(O)c3ncccc23)c(OC)c1 | 15.3% (inactive)
23 | CN(C)CCNC(=O)c1cccc(-c2cnc3c(NC=O)cc(-c4cccc(C(F)(F)F)c4)cn23)c1 | 34.4% (inactive)
24 | CCN1CCN(Cc2ccc(NC(=O)c3ccc(C)c(NC(=O)c4c[nH]c5cc(C(F)(F)F)ccc5c4=O)c3)cc2C(F)(F)F)CC1 | 30.6% (inactive)
25 | O=C(O)c1ccc(N/N=C/c2ccc3c(c2)OCO3)cc1 | 63.7% (inactive)
26 | C=CCn1c(C)cc(C2=NNC(=NCC)SC2)c1C | 28.8% (inactive)
27 | O=C(CCl)N=c1sccn1Cc1cccc2ccccc12 | 30.4% (inactive)
28 | COC(=O)C1C=CC(OC2OC(COC(C)=O)C(OC(C)=O)C(OC(C)=O)C2OC(C)=O)n2c(=O)n(-c3ccccc3)c(=O)n21 (centres undefined) | -4.54% (inactive)
29 | C(=NNc1ccc2ccccc2n1)c1ccccn1 | 40% (inactive)
30 | CC[C@@H](C)[C@H](CNC)NC[C@@H](Cc1cccc2ccccc12)NCCc1cccc(C(F)(F)F)c1 | 35.6% (inactive)
31 | OCC1OC(n2cnc3c(NCc4ccccc4O)ncnc32)C(O)C1O (centres undefined) | 15.3% (inactive)
32 | C[C@@H]1CN([C@@H](C)CO)C(=O)Cc2cc(NS(=O)(=O)c3ccccc3)ccc2O[C@H]1CN(C)Cc1ccc(Cl)c(Cl)c1 | 15% (inactive)
33 | CC(=NNc1ccc2ccccc2n1)c1ccccn1 | 27.6% (inactive)
34 | CCOc1ccc(C(=O)O/N=C(\N)c2ccccn2)cc1 | 18.7% (inactive)
35 | COc1ccc(/C=c2/sc3n(c2=O)C(c2ccccc2OC)C2=C(N=3)c3ccccc3CC2)cc1O (centres undefined) | 44.7% (inactive)
36 | Cc1cc(Br)c(OCc2ccc(C(=O)N/N=C/c3ccc[nH]3)cc2)c(Br)c1 | 26.7% (inactive)
37 | COc1ccc(OCc2cccc(C(=O)Nn3cc([N+](=O)[O-])cn3)c2)cc1 | 21.6% (inactive)
38 | COc1ccc(OCc2cccc(C(=O)Nc3cc(C)on3)c2)cc1 | 28.9% (inactive)
39 | Cc1ccc(Cl)cc1NC1=C/C(=N\S(=O)(=O)c2cccs2)c2ccccc2C1=O | 24.4% (inactive)

Reference: PubChem BioAssay
